The source of these data is PubChem BioAssay (NCATS).

Inconclusive results are not listed. The source made the active and inactive calls. Calls follow the shape of the dose curve; as a rule, active = well fitted curve in the direction sought with a large enough effect; inconclusive = small, poorly fitted or top-dose-only effect, or another doubt; inactive = no such curve, though single readings can be large; an effect the other way counts as inactive or inconclusive.

The nature of test [1]: qHTS of pediatric cancer cell lines to identify multiple opportunities for drug repurposing: Primary screen for MG 63 (6-TG R) cells (AID 1347105). Also: nearly all actives have a fitted effect of over 50% in size. Also: potency is read from the fitted curve at half-maximal effect. An outline of the steps: (§1)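 CRCs from 8- or 11-point titrations (lowest final 0.59 nM NPC, 0.78 nM MIPE). Cell viability: CellTiter-Glo after 48 h incubation, 15 min room-temperature development, luminescence imaging.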
(In general: In qHTS, concentration-response curves come from the screen itself.)

Test [2] is described as follows: qHTS of pediatric cancer cell lines to identify multiple opportunities for drug repurposing: Primary screen for control Hh wild type fibroblast cells (AID 1347106). Also: nearly all actives have a fitted effect of over 55% in size. Also: potency is read from the fitted curve at half-maximal effect. Summed up:
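Viability after 48 h compound treatment at 37C, 500-1,000 cells/well, read as ATP luminescence with CellTiter-Glo. Primary screens used 11-point (MIPE, 0.78 nM-46 µM) or 8-point (NPC, 0.59 nM-46 µM) final concentrations; follow-up screens used 11-point dilutions.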

The nature of test [3]: qHTS of pediatric cancer cell lines to identify multiple opportunities for drug repurposing: Primary screen for Rh30 cells (AID 1347107). Also: series mostly up to about 46 µM; nearly all actives have a fitted effect of over 75% in size. An outline of the steps: (§2)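 Cells (500-1,000/well) rested 5 h, then received compounds for 48 h; metabolically active cells were measured by CellTiter-Glo luminescence. Final concentrations spanned up to 46 µM (MIPE, 11-point) or 0.59 nM-46 µM (NPC, 8-point) in primary screens, 11-point in follow-ups.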

Test [4] can be described thus: qHTS of pediatric cancer cell lines to identify multiple opportunities for drug repurposing: Primary screen for Rh41 cells (AID 1347108).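 Also: series mostly up to about 46 µM; luminescence drop marks cytotoxic hits; nearly all actives have a fitted effect of over 70% in size.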 An outline of the steps: as §1
Test [5] can be described thus: qHTS of pediatric cancer cell lines to identify multiple opportunities for drug repurposing: Confirmatory screen for SK-N-MC cells (AID 1347111).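 Also: cells exposed to compound for 48 h before the readout; nearly all actives have a fitted effect of over 70% in size.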 Also: potency is read from the fitted curve at half-maximal effect. Summed up:
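Seed 500-1,000 cells/well; rest 5 h at 37 degrees C. Pin-transfer compounds, 11-point titration. Incubate 48 h. Add CellTiter-Glo, 15 min RT, read luminescence.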

Test [6] in a line: qHTS of pediatric cancer cell lines to identify multiple opportunities for drug repurposing: Confirmatory screen for BT-12 cells (AID 1347112). Also: nearly all actives have a fitted effect of over 55% in size. An outline of the steps: as §2
Test [7] can be described thus: qHTS of pediatric cancer cell lines to identify multiple opportunities for drug repurposing: Confirmatory screen for DAOY cells (AID 1347114). Also: nearly all actives have a fitted effect of over 65% in size. Summed up: (§3)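 Viability measured as metabolically active cells via CellTiter-Glo luminescence following 48 hours of compound exposure, 11-point dilutions in confirmatory testing. 500-1,000 cells/well plated 5 hours before dosing; controls were DMSO and 2.3 µM bortezomib.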

Test [8] is described as follows: qHTS of pediatric cancer cell lines to identify multiple opportunities for drug repurposing: Confirmatory screen for NB-EBc1 cells (AID 1347115).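 Also: cells exposed to compound for 48 h before the viability read; nearly all actives have a fitted effect of over 45% in size.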 Summed up: as §2
Test [9] is described as follows: qHTS of pediatric cancer cell lines to identify multiple opportunities for drug repurposing: Confirmatory screen for LAN-5 cells (AID 1347113). Also: nearly all actives have a fitted effect of over 65% in size. An outline of the steps: as §2
A short description of test [10]: qHTS of pediatric cancer cell lines to identify multiple opportunities for drug repurposing: Confirmatory screen for SJ-GBM2 cells (AID 1347116). Also: nearly all actives have a fitted effect of over 60% in size. An outline of the steps: as §3

In the case of `Cc1ncc(CSSCc2cnc(C)c(O)c2CO)c(CO)c1O`, the Potency result in test [1], in test [2], in test [3] and in test [4] was “inactive” each time.

Consider `COc1ccc(OC)c(C(O)CNC(=O)CN)c1` (stereo not drawn), for which the Potency result in test [1], in [2], in test [3] and in test [4] was “inactive” each time.

As for `CCCN1CCCC[C@H]1C(=O)Nc1c(C)cccc1C`, the Potency entry in [1], in test [2], in test [3] and in [4] was “inactive” in each case.

`Oc1ccc(Cl)c2cccnc12`: the Potency entry in test [1] and in test [3] was “inactive” in each case. In test [2], the Potency was 16.8 µM (active).

Turning to `Oc1c(I)cc(Cl)c2cccnc12`, the Potency in test [1] was 21.1 µM (active). Also, the Potency entry in test [2] and in test [3] was “inactive” each time.

`CC(C)(C)CC(C)(C)c1ccc(O)c(Cc2ccc(Cl)cc2Cl)c1`: in [1], the Potency is 26.6 µM (active). The Potency entry in [2] is “inactive”.

For `CN(C)CCOc1ccccc1Cc1ccccc1`, the Potency result in test [1], in test [2], in test [3] and in test [4] was “inactive” each time.

For `CN(C)CCCOc1nn(Cc2ccccc2)c2ccccc12`, the Potency result in test [1], in [2], in test [3] and in [4] was “inactive” in each case.

Consider `O=c1[nH]c(=O)n([C@H]2C[C@H](O)[C@@H](CO)O2)cc1C(F)(F)F`, for which the Potency result in test [1] is “inactive”.

Take `CC(C)n1nc(-c2cc3cc(O)ccc3[nH]2)c2c(N)ncnc21`: the Potency in test [1] is 1.68 µM (active).

As to `COc1ccc(CCN2CCC(Nc3nc4ccccc4n3Cc3ccc(F)cc3)CC2)cc1`, the Potency in [1] is 16.8 µM (active).

Turning to `Cc1cc(=O)n(-c2ccccc2)n1C`, the Potency entry in test [1], in test [2], in [3] and in [4] was “inactive” throughout.

On to `Cc1onc(-c2c(Cl)cccc2Cl)c1C(=O)N[C@@H]1C(=O)N2[C@@H]1SC(C)(C)[C@@H]2C(=O)O`, for which the Potency result in [1], in [2], in test [3] and in test [4] was “inactive” each time.

As for `COc1cc(OC)cc(OC)c1`, the Potency result in test [1], in test [2], in test [3] and in [4] was “inactive” in each case.

`O=C1[C@H]2CCCC[C@H]2C(=O)N1CCCCN1CCN(c2nsc3ccccc23)CC1`: the Potency entry in [1] and in [2] was “inactive” each time.

In the case of `CN1CCC[C@@H]1c1cccnc1`, the Potency entry in [1], in [2], in [3] and in test [4] was “inactive” throughout.

Turning to `CCOC(=O)[C@H](CCc1ccccc1)N[C@@H](C)C(=O)N1Cc2ccccc2C[C@H]1C(=O)O`, the Potency entry in test [1], in test [2] and in [3] was “inactive” in each case.

Turning to `CC1(C)OC[C@@H](COC(=O)CCc2ccc(OC[C@@H](O)CNCCNC(=O)N3CCOCC3)cc2)O1`, the Potency entry in [1], in test [2], in test [3] and in test [4] was “inactive” each time.

For the compound `COc1ccc(/C=C/C(=O)c2ccc(OC)cc2OC)cc1`, the Potency entry in test [1] is “inactive”.

For the compound `CC(=O)Oc1ccc(C(=C2CCCCC2)c2ccc(OC(C)=O)cc2)cc1`, the Potency result in [1], in test [2], in test [3] and in test [4] was “inactive” each time.

As to `C=C(CC)C(=O)c1ccc(OCC(=O)O)c(Cl)c1Cl`, in [1], the Potency is 21.1 µM (active). Also, the Potency entry in [2] and in test [3] was “inactive” throughout.

As for `CCOC(=O)c1cccc(N)c1`, the Potency result in [1], in test [2], in test [3] and in [4] was “inactive” throughout.

On to `CCN(CC)C(=O)/C(C#N)=C/c1cc(O)c(O)c([N+](=O)[O-])c1`, for which the Potency entry in [1], in test [2], in test [3] and in test [4] was “inactive” throughout.

For the compound `CC(C)=CCC1C(=O)N(c2ccccc2)N(c2ccccc2)C1=O`, the Potency entry in [1], in test [2], in test [3] and in test [4] was “inactive” throughout.

With `O=C(OCC(O)CO)c1ccccc1Nc1ccnc2cc(Cl)ccc12` (stereo not drawn), the Potency entry in test [1], in test [2] and in test [3] was “inactive” each time.

As for `Cc1ccc(Nc2c(F)cccc2Cl)c(CC(=O)O)c1`, the Potency entry in test [1], in test [2], in test [3] and in test [4] was “inactive” each time.

As to `c1ccc(-c2ccc(C(c3ccccc3)n3ccnc3)cc2)cc1` (stereo not drawn), the Potency entry in test [1], in test [2] and in test [3] was “inactive” in each case.

With `O=C(OCCOCCO)c1ccccc1Nc1cccc(C(F)(F)F)c1`, the Potency entry in [1], in test [2], in [3] and in [4] was “inactive” in each case.

For `NCCCC[C@H](N[C@@H](CCc1ccccc1)C(=O)O)C(=O)N1CCC[C@H]1C(=O)O`, the Potency result in test [1], in test [2], in test [3] and in test [4] was “inactive” in each case.

Regarding `Cc1ccc(C(=O)C(C)CN2CCCCC2)cc1` (stereo not drawn), the Potency entry in test [1], in test [2], in [3] and in test [4] was “inactive” each time.

Regarding `NC[C@H]1O[C@H](O[C@H]2[C@H](O)[C@@H](O[C@H]3O[C@H](CO)[C@@H](O)[C@H](N)[C@H]3O)[C@H](N)C[C@@H]2N)[C@H](N)[C@@H](O)[C@@H]1O`, the Potency result in test [1], in [2], in test [3] and in [4] was “inactive” throughout.

Consider `CC1(C)O[C@@H]2C[C@H]3[C@@H]4C[C@H](F)C5=CC(=O)C=C[C@]5(C)[C@H]4[C@@H](O)C[C@]3(C)[C@]2(C(=O)CO)O1`, for which the Potency entry in [1], in [2], in [3] and in [4] was “inactive” in each case.

Regarding `COc1cc2c(cc1OC)C(=O)C(CC1CCN(Cc3ccccc3)CC1)C2` (stereo not drawn), the Potency entry in test [1], in [2], in test [3] and in test [4] was “inactive” each time.

`CNC(=O)CN(CCN(CCN(CC(=O)[O-])CC(=O)NC)CC(=O)[O-])CC(=O)[O-].O.[Gd+3]`: the Potency entry in [1], in test [2], in [3] and in test [4] was “inactive” in each case.

With `CCOc1ccc(Cc2nccc3cc(OCC)c(OCC)cc23)cc1OCC`, the Potency entry in test [1] and in test [2] was “inactive” in each case.

Consider `COc1ccc(CN2CCN(C(c3ccc(F)cc3)c3ccc(F)cc3)CC2)c(OC)c1OC`, for which the Potency result in test [1], in test [2] and in test [3] was “inactive” throughout.

Take `CCCCCC=CCC=CCCCCCCCC(=O)OCC`: the Potency result in test [1], in [2] and in test [4] was “inactive” throughout.

`CC(C)(C(=O)c1cccnc1)c1cccnc1`: the Potency result in test [1], in [2], in test [3], in test [4], in test [6] and in test [7] was “inactive” throughout. In addition, in test [8], the Potency result is “inactive”. Besides, the Potency in test [5] was 2.93 µM (active).

As to `C[C@@H]1C[C@H]2[C@@H]3CCC4=CC(=O)C=C[C@]4(C)[C@@]3(F)[C@@H](O)C[C@]2(C)[C@H]1C(=O)CO`, the Potency result in test [1], in [2], in test [3], in [4], in [6] and in test [9] was “inactive” each time. The Potency result in test [7], in [8] and in test [10] was “inactive” throughout.

Regarding `CC(=O)OCC(=O)[C@@]1(O)CC[C@H]2[C@@H]3CCC4=CC(=O)C=C[C@]4(C)[C@H]3[C@@H](O)C[C@@]21C`, the Potency result in test [1], in test [2], in test [3], in test [4], in test [5] and in test [6] was “inactive” in each case. Also, the Potency entry in test [7], in test [8] and in [10] was “inactive” each time.
